The campaign covered roughly 420,000 compounds. About 50,000 (12%) were called active. Inconclusive results (about 26%) are left out. Many of the other results were omitted from the sample, so actives are more common in it than they were. Values without a mark were called inactive. Calls come from the whole dose curve; as a rule, active = well fitted inhibition curve with a large enough effect; inconclusive = small, poorly fitted or top-dose-only effect; inactive = flat fitted curve, though single readings scatter.
Assay: qHTS for Inhibitors of human tyrosyl-DNA phosphodiesterase 1 (TDP1): qHTS in cells in presence of CPT; note: nearly all actives have a fitted effect of over 55% in size
Settings: chicken DT40 Tdp1-/-;hTDP1 cells + 20 nM CPT, ATP luminescence, 48 h; series mostly up to 46.2 µM; activity change, negative = growth inhibition: at the top concentration
Procedure, shortened: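 Chicken DT40 Tdp1-/- cells stably complemented with human TDP1 were seeded at 400 cells/well in medium containing 20 nM camptothecin, exposed to pin-transferred compounds, and grown at 37 °C for at least 48 hr. Viability was read as ATP luminescence.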
% is set by controls: 0 for no effect and ±100 for the full control effect; potency is the fitted concentration of half-maximal effect.

Compound	activity change, negative = growth inhibition [%]	Potency
CCCCCNC(=O)C(c1ccc(OC)cc1)n1c(=O)c(-c2ccccc2)nc2ccccc21 (centres undefined)		23.1 µM (active)
COc1ccccc1C(=O)N/C(=C/c1ccco1)C(=O)Nc1ccc(C(=O)O)cc1	9.19	
O=C(NCCCN1CCOCC1)c1cn(-c2ccccc2)nc1-c1ccc(F)cc1	-15.7	
O=C(NCc1ccccc1Cl)C1CCCN1S(=O)(=O)c1ccc(F)cc1 (centres undefined)	-27.9	
Cc1ccc(Cl)cc1NC(=O)CCC(=O)N1CC(C)Sc2ccccc21 (centres undefined)		23.1 µM (active)
O=C1/C(=C/c2cccs2)CCc2ccccc21	-33	
COCCNC(=O)CN(Cc1ccco1)C(=O)CCC(=O)Nc1nccs1	1.07	
O=C(C[C@H]1CC[C@H]2[C@@H](COC[C@H](O)CN2C(=O)c2ccccn2)O1)N1CCN(c2ccccc2)CC1	-15.1	
COC(=O)C1=C(C)Nc2ncnn2C1c1ccco1 (centres undefined)	4.8	
Cc1cc(Br)ccc1NC(=O)c1sc2ncn(CC(=O)N3CCN(c4ccccn4)CC3)c(=O)c2c1C	-23.7	
CCN(C(=O)CSc1ncnc2sccc12)c1c(N)n(Cc2ccccc2)c(=O)[nH]c1=O	9.86	
CN(C)S(=O)(=O)c1ccc(N2CCCC2)c(C(=O)Nc2cccc(F)c2)c1	10.3	
COc1ccc(-c2nc3c(s2)CCc2onc(-c4ccc(OC)cc4)c2-3)cc1		20.6 µM (active)
O=C(Nc1ccccc1-c1nnn(CC(=O)N2CCN(c3ccccc3)CC2)n1)c1cccs1		14.6 µM (active)
CCOc1ccccc1NC(=O)Cc1cccs1	-0.43	
CCCCc1nc2cc(C(=O)NCCc3cnn(C)c3)ccc2o1	-21.1	
Cn1c(CC(=O)Nc2ccc(F)cc2)nnc1SCC(=O)NC1CCCCC1	2.42	
CC(C)COc1ccc(C(=O)NNC(=O)CCC(=O)c2cccs2)cc1	-2.08	
O=C(c1cccc(Cl)c1)N1CCN(CCc2ccncc2)CC1	-15.1	
COc1ccc(-c2cc(NC(C)=O)c3ncc(-c4cc(OC)c(OC)c(OC)c4)n3c2)cn1		2.59 µM (active)
CN(CC(=O)NCc1ccncc1)S(=O)(=O)c1ccc(Br)cc1	-6.71	
COc1ccc2oc(=O)c(-c3cn4c(n3)sc3cc(OC)ccc34)cc2c1	-1.91	
CC1(C(=O)NCC2CCOCC2)Cc2c(-c3cccc(C(N)=O)c3)ccnc2O1 (centres undefined)		25.9 µM (active)
COc1ccc(Cl)cc1NC(=O)NC(C)C(C)(C)C (centres undefined)	18.8	
COc1ccccc1-n1cnc2cc(NS(=O)(=O)c3ccccc3)ccc21	-23.5	
CCc1nc2ccc(C(=O)NC3CCN(Cc4ccccc4)CC3)cn2c1N(C)CCN1CCOCC1	-5.59	
CCN(CC(=O)Nc1ccc(OC)cc1)C(=O)c1ccc(=O)n(Cc2ccccc2)n1	-13.1	

Compound	activity change, negative = growth inhibition [%]	Potency
O=C(NN=Cc1ccc(N2CCOCC2)cc1)c1cc2ccccc2cc1O	-27.4	
CC(=O)N1CCC2(CCCN(Cc3ccccc3)C2)CC1	10.1	
CCCS(=O)(=O)N1CCN=C1SCc1cccc(F)c1	-23.1	
Cc1ccc(S(=O)(=O)Nc2nc3ccccc3s2)cc1[N+](=O)[O-]	5.53	
CC1(C(=O)NS(=O)(=O)c2ccccc2)CCN1C(=O)C1CCCCC1 (centres undefined)	-11.8	
Cc1noc(C)c1-c1nc(Nc2ccccc2)c2ccccc2n1	8.15	
Cc1ccc2nc(NC(=O)C3CSC4(C)CCC(=O)N34)sc2c1 (centres undefined)	-18.2	
CN(CCc1ccccc1)C(=O)c1cccc(NC(=O)Cc2cccc(NC(=O)C3CCCN(C(=O)C4CCC4)C3)c2)c1 (centres undefined)		18.4 µM (active)
CC(c1ccco1)N(C(=O)c1ccc(S(=O)(=O)N2CCCCC2)cc1)c1ccccn1 (centres undefined)	-17.2	
O=C(COC(=O)c1ccccc1NC(=O)c1ccco1)Nc1ccc2c(c1)OC(F)(F)O2	-10.2	
Cc1cc(-c2n[nH]c(=S)n2/N=C/c2ccco2)n[nH]1	1.05	
Cc1ccc2cccc(NC(=O)c3ccc(OC(C)C)cc3)c2n1		18.4 µM (active)
COc1cccc2c1cc1c(=O)n(CC(=O)N3CCN(c4cccc(Cl)c4)CC3)nc(C)n12	-12.6	
COc1ccc(-c2c(C(C)=O)c(C)nc3sc4c(=O)n(-c5ccc(C)cc5)nnc4c23)cc1	-13.4	
OCC1(Cc2ccccc2C(F)(F)F)CCN(Cc2cccc3cnccc23)CC1	-4.82	
Cc1ccccc1OCCSc1nc2ccc(NC(=O)c3ccco3)cc2s1		20.6 µM (active)
Cc1ccc2oc(C(=O)Nc3ccc(S(=O)(=O)N4CCCCCC4)cc3)cc(=O)c2c1	-24.2	
CC1CC(C)CN(CCC(=O)Nc2ccc3c(c2)CCC3)C1 (centres undefined)	-21.1	
Cc1cccc(OCC(=O)NCC(=O)N/N=C/c2ccc(N(C)C)cc2)c1	-7.65	
COc1cc(NC(=O)CSC(=S)N2CCCC2)c(OC)cc1Cl		29.1 µM (active)
Nc1ccccc1C(=O)NC1CCCCNC1=O (centres undefined)	10.6	
O=[N+]([O-])c1ccc(N2CCN(CC(O)COc3ccccc3)CC2)cc1 (centres undefined)		20.6 µM (active)
Cn1c(=O)cc(OCC(=O)N2CCN(c3ccccc3F)CC2)c2ccccc21	-0.224	
CCOC(=O)c1cnc(Nc2nc3ccccc3o2)nc1CSC(=S)N1CCCCC1		0.146 µM (active)
COc1ccc(-c2nc(CN3CCC(C(=O)NCc4ccccc4)CC3)c(C)o2)cc1OC	-14.1	
O=C(CN1C(=O)NC2(CCCCC2)C1=O)NCCc1c[nH]c2ccccc12	-15.2	
Cc1ccc(S(=O)(=O)N2CCC(C(=O)NCC3CCCO3)CC2)cc1 (centres undefined)	-17	

From PubChem BioAssay AID686979 (National Center for Advancing Translational Sciences (NCATS), 2013)
